# PubChem BioAssay AID1159580 (chemical genetic matrix, 2015)
# About 2,000 (36%) of roughly 5,500 compounds were called active. Not shown: some 18% with an inconclusive outcome. The list shows a part of the results. Unmarked numbers belong to inactive results. No stated cut-off is given here; in the data, active means normalized growth mostly below about 0.91 (no sharp cut-off); inconclusive means no clear call, values can overlap the other calls; inactive means mostly above about 0.92.
# Experiment: chemical genetic growth profiling, strain panel (AID 1159580);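 further: tested at 20 µM; growth read once vehicle control cultures reached saturation at 30 °C; 1 = growth at the plate median or of vehicle wells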
# Conditions: S. cerevisiae deletion strains, growth OD
structure (smiles),measurement,setting,value
CC1=C(CC(=O)O)c2cc(F)ccc2/C1=C\c1ccc(S(C)(=O)=O)cc1,normalized growth,"locus YAL013W, strain DEP1, stronger effect = lower value",1.02
same,normalized growth,"locus YAL040C, strain CLN3, stronger effect = lower value",0.996
same,normalized growth,"locus YCL061C, strain MRC1 (second series), stronger effect = lower value",0.99
same,normalized growth,"locus YDR150W, strain NUM1, stronger effect = lower value",0.989
same,normalized growth,"locus YDR363W, strain ESC2, stronger effect = lower value",1.02
same,normalized growth,"locus YER002W, strain NOP16, stronger effect = lower value",1
same,normalized growth,"locus YGR229C, strain SMI1, stronger effect = lower value",1.04
same,normalized growth,"locus YMR307W, strain GAS1, stronger effect = lower value",0.946
same,normalized growth,"locus YNL153C, strain GIM3, stronger effect = lower value",0.982
same,normalized growth,"locus YNL175C, strain NOP13, stronger effect = lower value",0.98
same,normalized growth,"locus YNL197C, strain WHI3, stronger effect = lower value",0.979
same,normalized growth,"locus YNL224C, strain SQS1, stronger effect = lower value",0.99
same,normalized growth,"locus YNL322C, strain KRE1, stronger effect = lower value",1
same,normalized growth,"locus YOR083W, strain WHI5 (second series), stronger effect = lower value",0.973
same,normalized growth,"locus YPL055C, strain LGE1, stronger effect = lower value",1.05
COc1ccc(/C=C2\CSc3ccc(F)cc3C2=O)cc1,normalized growth,"locus YAR019C, strain CDC15, stronger effect = lower value",0.955
same,normalized growth,"locus YBL105C, strain PKC1, stronger effect = lower value",0.96
same,normalized growth,"locus YBR135W, strain CKS1, stronger effect = lower value",0.951
same,normalized growth,"locus YBR136W, strain MEC1, stronger effect = lower value",0.971
same,normalized growth,"locus YBR160W, strain CDC28, stronger effect = lower value",0.961
same,normalized growth,"locus YDL017W, strain CDC7, stronger effect = lower value",0.966
same,normalized growth,"locus YDL028C, strain MPS1, stronger effect = lower value",0.931
same,normalized growth,"locus YDL101C, strain DUN1, stronger effect = lower value",0.968
same,normalized growth,"locus YDL108W, strain KIN28, stronger effect = lower value",0.955
same,normalized growth,"locus YDL132W, strain cdc53, stronger effect = lower value",0.947
same,normalized growth,"locus YDL214C, strain PRR2, stronger effect = lower value",0.932
same,normalized growth,"locus YDR052C, strain DBF4, stronger effect = lower value",0.977
same,normalized growth,"locus YDR054C, strain cdc34, stronger effect = lower value",0.953
same,normalized growth,"locus YDR226W, strain ADK1, stronger effect = lower value",0.965
same,normalized growth,"locus YDR477W, strain SNF1, stronger effect = lower value",0.916
same,normalized growth,"locus YER123W, strain YCK3, stronger effect = lower value",0.896
same,normalized growth,"locus YER133W, strain GLC7, stronger effect = lower value",0.916
same,normalized growth,"locus YFL009W, strain cdc4, stronger effect = lower value",0.934
same,normalized growth,"locus YFL029C, strain CAK1, stronger effect = lower value",0.947
same,normalized growth,"locus YFR003C, strain YPI1, stronger effect = lower value",0.96
same,normalized growth,"locus YFR019W, strain FAB1, stronger effect = lower value",0.953
same,normalized growth,"locus YFR028C, strain CDC14, stronger effect = lower value",0.93
same,normalized growth,"locus YGR040W, strain KSS1, stronger effect = lower value",0.917
same,normalized growth,"locus YGR052W, strain FMP48, stronger effect = lower value",0.939
same,normalized growth,"locus YGR092W, strain DBF2, stronger effect = lower value",0.925
same,normalized growth,"locus YHR030C, strain SLT2, stronger effect = lower value",0.771 (active)
same,normalized growth,"locus YHR079C, strain IRE1, stronger effect = lower value",0.909
same,normalized growth,"locus YHR082C, strain KSP1, stronger effect = lower value",0.949
same,normalized growth,"locus YHR205W, strain SCH9, stronger effect = lower value",0.899
same,normalized growth,"locus YIL147C, strain SLN1, stronger effect = lower value",0.969
same,normalized growth,"locus YJL095W, strain BCK1, stronger effect = lower value",0.9
same,normalized growth,"locus YJL128C, strain PBS2, stronger effect = lower value",0.91
same,normalized growth,"locus YJL157C, strain FAR1, stronger effect = lower value",0.927
same,normalized growth,"locus YJR016C, strain ILV3, stronger effect = lower value",0.973
same,normalized growth,"locus YJR066W, strain TOR1 (second series), stronger effect = lower value",0.909
same,normalized growth,"locus YJR066W, strain TOR1, stronger effect = lower value",0.874
same,normalized growth,"locus YKL048C, strain ELM1, stronger effect = lower value",0.949
same,normalized growth,"locus YKL067W, strain YNK1, stronger effect = lower value",0.911
same,normalized growth,"locus YKL101W, strain HSL1, stronger effect = lower value",0.927
same,normalized growth,"locus YKL193C, strain SDS22, stronger effect = lower value",0.941
same,normalized growth,"locus YKL203C, strain TOR2, stronger effect = lower value",1.01
same,normalized growth,"locus YLR113W, strain HOG1, stronger effect = lower value",0.763 (active)
same,normalized growth,"locus YLR133W, strain CKI1, stronger effect = lower value",0.949
same,normalized growth,"locus YLR403W, strain SFP1, stronger effect = lower value",0.928
same,normalized growth,"locus YML070W, strain DAK1, stronger effect = lower value",0.91
same,normalized growth,"locus YMR001C, strain CDC5, stronger effect = lower value",0.952
same,normalized growth,"locus YMR205C, strain PFK2 (second series), stronger effect = lower value",0.942
same,normalized growth,"locus YMR277W, strain FCP1, stronger effect = lower value",0.929
same,normalized growth,"locus YNL006W, strain LST8, stronger effect = lower value",0.967
same,normalized growth,"locus YNL020C, strain ARK1, stronger effect = lower value",0.955
same,normalized growth,"locus YNL161W, strain CBK1, stronger effect = lower value",0.951
same,normalized growth,"locus YNL183C, strain NPR1, stronger effect = lower value",0.935
same,normalized growth,"locus YNL207W, strain RIO2, stronger effect = lower value",0.969
same,normalized growth,"locus YNL222W, strain SSU72, stronger effect = lower value",0.952
same,normalized growth,"locus YNL307C, strain MCK1 (second series), stronger effect = lower value",0.927
same,normalized growth,"locus YOL078W, strain AVO1, stronger effect = lower value",0.94
same,normalized growth,"locus YOL136C, strain PFK27, stronger effect = lower value",0.902
same,normalized growth,"locus YOR061W, strain CKA2, stronger effect = lower value",0.933
same,normalized growth,"locus YOR119C, strain RIO1, stronger effect = lower value",0.95
same,normalized growth,"locus YOR231W, strain MKK1, stronger effect = lower value",0.879
same,normalized growth,"locus YOR329C, strain SCD5, stronger effect = lower value",0.964
same,normalized growth,"locus YPL031C, strain PHO85, stronger effect = lower value",0.914
same,normalized growth,"locus YPL153C, strain RAD53, stronger effect = lower value",0.929
same,normalized growth,"locus YPL204W, strain HRR25, stronger effect = lower value",0.912
same,normalized growth,"locus YPL209C, strain IPL1, stronger effect = lower value",0.959
same,normalized growth,"locus YPL256C, strain CLN2, stronger effect = lower value",0.87
same,normalized growth,"locus YPR025C, strain CCL1, stronger effect = lower value",0.958
same,normalized growth,"locus YPR106W, strain ISR1, stronger effect = lower value",0.962
same,normalized growth,"locus YPR111W, strain DBF20, stronger effect = lower value",0.938
same,normalized growth,"strain NNK1, stronger effect = lower value",0.962
same,normalized growth,"strain TSCII, stronger effect = lower value",0.946
